# According to PubChem BioAssay (NCATS):
# Results filed as inconclusive are left out. Entries that show only a call come without a potency. Activity calls are given as the source filed them. The call rests on the fitted dose curve; in most records, active means well fitted curve in the direction sought with a large enough effect; inconclusive means small, poorly fitted or top-dose-only effect, or another doubt; inactive means no such curve, though single readings can be large; an effect the other way counts as inactive or inconclusive.
# Biological target: Luciferin 4-monooxygenase (Photinus pyralis) (UniProt P08659)
# Test: Biochemical firefly luciferase enzyme assay for NPC (AID 624030)
# Conditions: purified P. pyralis luciferase, luminescence, 5 min; series mostly up to 58.6 µM
# Summary of the method: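 Direct inhibition of firefly luciferase enzyme (10 nM final, 50 mM Tris Acetate) assessed by luminescence within 5 minutes. Percent activity scaled between DMSO and PTC124 positive control, with concentration-effect curves classified by fit quality and response.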
# Further: nearly all actives have a fitted effect of over 70% in size.
# Potency means the concentration at half of the fitted maximal effect.
# Chain of Luciferin 4-monooxygenase (Photinus pyralis) (P08659 whole entry, looked up): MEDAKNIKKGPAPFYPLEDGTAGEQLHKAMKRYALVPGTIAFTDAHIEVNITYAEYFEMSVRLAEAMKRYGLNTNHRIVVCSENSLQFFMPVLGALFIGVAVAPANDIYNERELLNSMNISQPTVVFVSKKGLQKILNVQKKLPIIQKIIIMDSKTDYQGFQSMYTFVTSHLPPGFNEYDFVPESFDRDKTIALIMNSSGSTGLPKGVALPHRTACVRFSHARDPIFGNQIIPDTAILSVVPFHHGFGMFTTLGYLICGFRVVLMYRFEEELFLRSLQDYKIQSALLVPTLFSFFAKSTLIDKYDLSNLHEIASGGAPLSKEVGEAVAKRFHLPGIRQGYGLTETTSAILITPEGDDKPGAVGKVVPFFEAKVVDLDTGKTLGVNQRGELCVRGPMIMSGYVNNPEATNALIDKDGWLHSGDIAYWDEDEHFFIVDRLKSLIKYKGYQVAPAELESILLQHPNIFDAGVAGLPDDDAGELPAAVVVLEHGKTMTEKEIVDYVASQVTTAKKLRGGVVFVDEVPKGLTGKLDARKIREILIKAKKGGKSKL
row,SMILES,Potency
1,COC(=O)[C@H]1[C@H]2C[C@@H]3c4[nH]c5ccccc5c4CCN3C[C@H]2C[C@@H](OC(=O)c2cc(OC)c(OC)c(OC)c2)[C@@H]1OC,inactive
2,CC(C)=O,inactive
3,C[C@]12O[C@H](C[C@]1(O)CO)n1c3ccccc3c3c4c(c5c6ccccc6n2c5c31)CNC4=O,inactive
4,C[C@]12CCC(=O)C=C1CC[C@@H]1[C@@H]2[C@@H](O)C[C@@]2(C)[C@H]1CC[C@]2(O)C(=O)COP(=O)(O)O,inactive
5,COc1cc(-c2ccc(-[n+]3nc(-c4ccccc4)nn3-c3ccc([N+](=O)[O-])cc3)c(OC)c2)ccc1-[n+]1nc(-c2ccccc2)nn1-c1ccc([N+](=O)[O-])cc1,inactive
6,Cc1cn([C@H]2C[C@H](O)[C@@H](CO)O2)c(=O)[nH]c1=O,inactive
7,COC(=O)C1=C(C#N)NC(C)=C(C(=O)OC(C)C)C1c1cccc([N+](=O)[O-])c1 (configuration not stated),inactive
8,Cc1cc(C(=O)NNCc2ccccc2)no1,inactive
9,NC(=O)c1ncn(C2OC(CO)C(O)C2O)n1 (configuration not stated),inactive
10,O=C(O)CCC(=O)C(=O)O,inactive
11,O=C1C(=O)c2ncccc2-c2cccnc21,inactive
12,COC(=O)CCC(=O)CN,inactive
13,COC(F)(F)C(Cl)Cl,inactive
14,O=S(=O)(O)O,inactive
15,CCOc1ccc(N=Nc2ccc(N)cc2N)cc1,0.203 µM (active)
16,CCCCCCCC(=O)O,inactive
17,CCOC(C)=O,inactive
18,Cc1ccccc1,inactive
19,CC(C)(C)NC(=O)[C@@H]1C[C@@H]2CCCC[C@@H]2CN1C[C@@H](O)[C@H](Cc1ccccc1)NC(=O)[C@H](CC(N)=O)NC(=O)c1ccc2ccccc2n1,inactive
20,CCCCCCOc1ccc(C(=N)N(CCCC)CCCC)c2ccccc12,inactive

# System: not listed separately
# Test: S16 Schwann cell viability assay (CellTiter-Glo assay) (AID 624031)
# Conditions: S16 rat Schwann cells viability, 24 h; series mostly up to 57.5 µM
# Summary of the method: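 Parental S16 cells, 24 h compound, 37 °C. ATP-luminescence viability; DMSO = 0% activity, empty wells as reference; curves classified by fit quality and efficacy.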
row,SMILES,Potency
1,COC(=O)[C@H]1[C@H]2C[C@@H]3c4[nH]c5ccccc5c4CCN3C[C@H]2C[C@@H](OC(=O)c2cc(OC)c(OC)c(OC)c2)[C@@H]1OC,5.1 µM (active)
2,CC(C)=O,inactive
3,C[C@]12O[C@H](C[C@]1(O)CO)n1c3ccccc3c3c4c(c5c6ccccc6n2c5c31)CNC4=O,10.2 µM (active)
4,C[C@]12CCC(=O)C=C1CC[C@@H]1[C@@H]2[C@@H](O)C[C@@]2(C)[C@H]1CC[C@]2(O)C(=O)COP(=O)(O)O,inactive
5,Cc1cn([C@H]2C[C@H](O)[C@@H](CO)O2)c(=O)[nH]c1=O,inactive
6,COC(=O)C1=C(C#N)NC(C)=C(C(=O)OC(C)C)C1c1cccc([N+](=O)[O-])c1 (configuration not stated),inactive
7,Cc1cc(C(=O)NNCc2ccccc2)no1,inactive
8,NC(=O)c1ncn(C2OC(CO)C(O)C2O)n1 (configuration not stated),inactive
9,O=C(O)CCC(=O)C(=O)O,inactive
10,COC(=O)CCC(=O)CN,inactive
11,COC(F)(F)C(Cl)Cl,inactive
12,O=S(=O)(O)O,inactive
13,CCCCCCCC(=O)O,inactive
14,CCOC(C)=O,inactive
15,Cc1ccccc1,inactive
16,CC(C)(C)NC(=O)[C@@H]1C[C@@H]2CCCC[C@@H]2CN1C[C@@H](O)[C@H](Cc1ccccc1)NC(=O)[C@H](CC(N)=O)NC(=O)c1ccc2ccccc2n1,inactive
17,CCCCCCOc1ccc(C(=N)N(CCCC)CCCC)c2ccccc12,16.1 µM (active)
